For 36 compounds, activity, negative = inhibition, Potency and outcome results are on record in PubChem BioAssay (NCATS).

Each structure is given as a SMILES string. Several values for one entry are separate records, joined by “and”; a condition that tells them apart may be missing. Equal entries are not always repeated. Unmarked numbers belong to inactive results. Results filed as inconclusive are left out. Activity calls are given as the source filed them. Unless noted, the call rests on the fitted dose curve; in most records, active means well fitted curve in either direction with a large enough effect (not every such curve was filed as active); inconclusive means small, poorly fitted or top-dose-only effect, or another doubt; inactive means flat fitted curve, though single readings scatter.

Experiment [1] in a line: Stat Signaling Pathway (AID 446).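 Further: ME-180 cervical cancer cells given 40 pM IL-6 alongside compound; SIE-controlled beta-lactamase reporter measured as 460/530 nm FRET emission ratio; on the % scale 0 is the no-effect control and ±100 the full control effect.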 The following applies: ME-180 (cervical carcinoma) SIE beta-lactamase reporter, IL-6 stimulated, 5 h. In outline:
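Emission at 460 and 530 nm (excitation 405 nm) reports SIE-controlled beta-lactamase in ME-180 cells. Cells received compound with 40 pM IL-6 for 5 hrs at 37 C; data scaled between 300 pM IL-6 and 125 nM JAK-inhibitor controls.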

Experiment [2] addresses Glucocorticoid receptor (Homo sapiens) (UniProt P04150). The experiment in a line: GR-GFP Redistribution (AID 450;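 active means compounds whose dose series gives a full or clear partial fitted curve of increased nuclear translocation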; further: potency means the concentration at half of the fitted maximal effect). Conditions: U2OS GR-GFP nuclear translocation, laser cytometry, 2 h.
Experiment [3] shares this target. The experiment in a line: GR-EFC Redistribution (AID 451; calls by dose curve; further: potency means the concentration at half of the fitted maximal effect). The following applies: CHO-K1 GR-EFC translocation, beta-gal luminescence, 2 h. In outline: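 CHO-K1 cells expressing nuclear EA and GR-ED fragments of b-gal; compounds titrated up to 46 uM final, 2 h at 37 C. GR nuclear translocation read as complemented b-gal luminescence after 1 h RT detection.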
In experiment [4] the target is Mitogen-activated protein kinase 10 (Mus musculus) (UniProt Q61831). Briefly: JNK3 AlphaScreen Assay (AID 530).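 Further: kinase came from lysate of stimulated human HepG2 cells; signal reports phosphorylation of biotinylated GST-cJun 1-79 at Ser73 with 10 µM ATP; on the % scale 0 is the no-effect control and ±100 the full control effect.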 In outline:
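Activity was read by AlphaScreen after JNK3-containing HepG2 lysate (cytokine pre-activated) phosphorylated biotinylated GST-cJun with 10 uM ATP at room temperature. Phospho-Ser73 cJun antibody with Protein-A acceptor beads provided detection.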
In general terms: Bead proximity is the source of the signal in Alpha formats.

Setting [5] is: at 38 µM (top of the series) unless noted.

Chain of Glucocorticoid receptor (Homo sapiens) (P04150 whole entry, looked up, the tested form may be a part): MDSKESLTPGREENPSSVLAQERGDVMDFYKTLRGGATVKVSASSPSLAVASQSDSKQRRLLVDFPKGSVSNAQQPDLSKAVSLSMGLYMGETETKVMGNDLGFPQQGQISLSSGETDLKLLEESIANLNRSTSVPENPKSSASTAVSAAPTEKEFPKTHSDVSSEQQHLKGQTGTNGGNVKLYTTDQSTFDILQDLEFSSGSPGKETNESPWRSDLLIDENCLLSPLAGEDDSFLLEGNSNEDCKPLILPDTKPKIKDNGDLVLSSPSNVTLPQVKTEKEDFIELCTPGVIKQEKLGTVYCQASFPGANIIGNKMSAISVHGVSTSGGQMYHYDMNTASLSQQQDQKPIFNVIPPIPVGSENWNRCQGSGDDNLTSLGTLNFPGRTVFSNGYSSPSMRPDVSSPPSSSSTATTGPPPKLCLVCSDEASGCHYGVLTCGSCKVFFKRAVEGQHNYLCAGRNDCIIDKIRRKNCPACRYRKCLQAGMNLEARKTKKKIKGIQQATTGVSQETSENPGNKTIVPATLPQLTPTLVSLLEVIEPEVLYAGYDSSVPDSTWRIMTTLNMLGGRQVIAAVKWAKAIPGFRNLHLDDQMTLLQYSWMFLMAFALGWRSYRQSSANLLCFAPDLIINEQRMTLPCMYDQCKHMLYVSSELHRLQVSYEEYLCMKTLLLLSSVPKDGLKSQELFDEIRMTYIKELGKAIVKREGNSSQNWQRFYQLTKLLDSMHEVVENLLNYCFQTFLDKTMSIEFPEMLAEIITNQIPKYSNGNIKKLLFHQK

Turning to `Nc1ccc2c3c(cccc13)C(=O)NC2=O`, the activity, negative = inhibition in experiment [1] (setting [5]) was -25.5%. In addition, the Potency in experiment [2] and in experiment [3] was greater than 46 µM each time.

`O=C(O)/C=C/c1ccc(O)c(O)c1`: the activity, negative = inhibition in experiment [1] (setting [5]) was -8.31% [at 17.2 µM]. Also, the Potency in experiment [2] was greater than 20.6 µM.

On to `COc1ccccc1N1CCN(CCCCNC(=O)c2ccc3ccccc3c2)CC1`, for which the values for the activity, negative = inhibition in experiment [1] (at 17.2 µM (top of the series)) and in experiment [1] (at 38 µM (top of the series)) were 5.11% and -1.2%, respectively. For the same compound, the Potency is > 46 µM and > 20.6 µM in experiment [2]; > 46 µM and > 20.6 µM in experiment [3].

As for `CC1CNCCN1S(=O)(=O)c1cccc2cnccc12` (stereo unspecified), the activity, negative = inhibition in experiment [1] (setting [5]) is -1.62% [at 17.2 µM]. The Potency in experiment [2] was greater than 20.6 µM.

Regarding `NCCCNCCCCNCCCN`, the activity, negative = inhibition in experiment [1] (setting [5]) was -4.41%. Moreover, the Potency in experiment [2] and in experiment [3] was greater than 46 µM throughout.

Turning to `O=c1[nH]c2cc(Cl)ccc2c(O)c1-c1ccc(Oc2ccccc2)cc1`, in experiment [1] (setting [5]), the activity, negative = inhibition is -10.1%. The Potency in experiment [2] and in experiment [3] was greater than 46 µM throughout.

With `O=c1oc(Cl)c(Cl)c2ccccc12`, in experiment [1] (setting [5]), the activity, negative = inhibition was 22.3% (active). The Potency in experiment [2] and in experiment [3] was greater than 46 µM each time.

Regarding `CC(C)NCC(O)COc1ccc(CC(N)=O)cc1` (stereo unspecified), in experiment [1] (setting [5]), the activity, negative = inhibition was 14% [at 17.2 µM].

In the case of `CC(=O)NCCc1c[nH]c2ccc(O)cc12`, the activity, negative = inhibition in experiment [1] (setting [5]) was -51.8%. Besides, the Potency in experiment [2] and in experiment [3] was greater than 46 µM throughout.

For the compound `CC(C)NC[C@H](O)COc1ccc(CC(N)=O)cc1`, the activity, negative = inhibition in experiment [1] (at 17.2 µM (top of the series)) is 2.19% and -5.69%; in experiment [1] (at 38 µM (top of the series)) it was 0.94% and 14.3%. For the same compound, the compound was classed as inactive in experiment [4].

As for `NC(N)=[N+]1CCc2ccccc2C1`, in experiment [1] (setting [5]), the activity, negative = inhibition is 19.1%. The Potency in experiment [2] and in experiment [3] was greater than 46 µM throughout.

Consider `COc1ccc(C(=O)NCc2cccnc2)cc1C(=O)NCc1cccnc1`, for which the activity, negative = inhibition was 2.24% in experiment [1] (at 17.2 µM (top of the series)) and -27.6% in experiment [1] (at 38 µM (top of the series)). Besides, the Potency in experiment [2] was > 46 µM and > 20.6 µM; in experiment [3] it was > 46 µM and > 20.6 µM.

With `O=[N+]([O-])c1cccc2cn[nH]c12`, the results for the activity, negative = inhibition in experiment [1] (at 17.2 µM (top of the series)) and in experiment [1] (at 38 µM (top of the series)) were -4.16% and -5.67%, respectively. Further, the Potency in experiment [2] was > 46 µM and > 20.6 µM; in experiment [3] it was greater than 46 µM. The compound was called inactive in experiment [4].

As to `CCCn1c(=O)c2[nH]c(-c3ccc(S(=O)(=O)O)cc3)nc2n(CCC)c1=O`, the activity, negative = inhibition in experiment [1] (setting [5]) is 42.3%. In addition, the Potency in experiment [2] and in experiment [3] was greater than 46 µM throughout.

Take `O=S(=O)(c1cccc2c(Cl)cccc12)N1CCCNCC1`: the activity, negative = inhibition in experiment [1] (setting [5]) was -1.55%. Further, the Potency in experiment [2] and in experiment [3] was greater than 46 µM throughout.

Take `NCCCCN`: the activity, negative = inhibition in experiment [1] (setting [5]) was -10.8%.

Consider `NCCS(=O)O`, for which the activity, negative = inhibition in experiment [1] (setting [5]) is -6.03%. In addition, the Potency in experiment [2] and in experiment [3] was greater than 46 µM throughout.

Take `CCCn1c(=O)c2[nH]c(C3CCCC3)nc2n(CCC)c1=O`: the figures for the activity, negative = inhibition in experiment [1] (at 17.2 µM (top of the series)) and in experiment [1] (at 38 µM (top of the series)) were -4.29% and -11.4%, respectively. The Potency is > 46 µM and > 20.6 µM in experiment [2]; greater than 46 µM in experiment [3].

For `O=C(O)C1CCNCC1`, the activity, negative = inhibition in experiment [1] (setting [5]) is -8.76%. Also, the Potency in experiment [2] and in experiment [3] was greater than 46 µM throughout.

As to `Cc1nc(N=Nc2ccc(C(=O)O)cc2)c(COP(=O)(O)O)c(C=O)c1O`, in experiment [1] (setting [5]), the activity, negative = inhibition was -19.4%. Besides, the Potency in experiment [2] and in experiment [3] was greater than 46 µM throughout.

Take `CN(C)CCC(c1ccc(Br)cc1)c1ccccn1` (stereo unspecified): the activity, negative = inhibition in experiment [1] (setting [5]) was 1.22% [at 17.2 µM].

With `CCN1C(=O)C=CC1=O`, the activity, negative = inhibition in experiment [1] (setting [5]) is -6.29%. Moreover, the Potency in experiment [2] and in experiment [3] was greater than 46 µM in each case.

With `N[C@@H](Cc1ccc(O)c(I)c1)C(=O)O`, in experiment [1] (setting [5]), the activity, negative = inhibition is 5.15% [at 17.2 µM]. Further, the Potency in experiment [2] is greater than 20.6 µM.

Consider `CCCCCCC/C=C\CCCCCCCCC(=O)O`, for which the activity, negative = inhibition in experiment [1] (setting [5]) is -1.08%. In addition, the Potency in experiment [2] and in experiment [3] was greater than 46 µM each time.

`O=C(O)C1=CCCN(CCON=C(c2ccccc2)c2ccccc2)C1`: the activity, negative = inhibition in experiment [1] (setting [5]) was -1.1%. Besides, the Potency in experiment [2] and in experiment [3] was greater than 46 µM in each case.

As for `CCCOC(=O)c1c(-c2ccccc2)nc(CC)c(C(=O)SCC)c1CCC`, in experiment [1] (setting [5]), the activity, negative = inhibition was -19.4%. Further, the Potency in experiment [2] and in experiment [3] was greater than 46 µM in each case.

In the case of `COCc1nc2c([nH]1)c(=O)n(C)c(=O)n2CC(C)C`, the activity, negative = inhibition in experiment [1] (setting [5]) was -22%. For the same compound, the Potency in experiment [2] and in experiment [3] was greater than 46 µM throughout.

Consider `CSC(=N)N`, for which the activity, negative = inhibition in experiment [1] (setting [5]) is -2.27%.

Regarding `COc1ccccc1N1CCN(CCCCN2C(=O)c3ccccc3C2=O)CC1`, the activity, negative = inhibition in experiment [1] (setting [5]) is 19%. Moreover, the Potency in experiment [2] and in experiment [3] was greater than 46 µM in each case.

With `CCn1c(=O)[nH]c2cc(Cl)c(Cl)cc21`, the activity, negative = inhibition in experiment [1] (setting [5]) is -18.6%. The Potency in experiment [2] and in experiment [3] was greater than 46 µM each time.

Turning to `Nc1ncnc2c1ncn2C1CCCC1`, the activity, negative = inhibition in experiment [1] (setting [5]) is 8.7%. In addition, the Potency in experiment [2] and in experiment [3] was greater than 46 µM each time.

Turning to `Nc1ncnc2c1c(-c1ccc(Oc3ccccc3)cc1)cn2C1CCCC1`, the activity, negative = inhibition in experiment [1] (setting [5]) was -13.6%. Also, the Potency in experiment [2] and in experiment [3] was greater than 46 µM in each case.

With `O=C(O)c1cc(=O)cc(C(=O)O)[nH]1`, in experiment [1] (setting [5]), the activity, negative = inhibition is 10.8%. In addition, the Potency in experiment [2] and in experiment [3] was greater than 46 µM each time.

For the compound `NC(N)=NC(N)=Nc1ccccc1`, the activity, negative = inhibition in experiment [1] (setting [5]) was -15.1%. Also, the Potency in experiment [2] and in experiment [3] was greater than 46 µM in each case. In addition, in experiment [4], the call was inactive.

Regarding `N#C/C(=C\c1ccc(O)c(O)c1)C(=O)NCCc1ccccc1`, the activity, negative = inhibition in experiment [1] (setting [5]) was -24%. In experiment [3], the Potency was greater than 46 µM.

In the case of `COc1ccccc1N1CCN(CCCNc2c(C)c(=O)n(C)c(=O)n2C)CC1`, the activity, negative = inhibition in experiment [1] (setting [5]) was 0.762%. In addition, in experiment [3], the Potency was greater than 46 µM.
